The results in this text go back to PubChem BioAssay AID1508622 (National Center for Advancing Translational Sciences (NCATS), 2021).

Active and inactive are the calls of the source. Calls come from the whole dose curve; as a rule, active = well fitted activation curve with a large enough effect; inconclusive = small, poorly fitted or top-dose-only effect; inactive = no such curve, though single readings can be large or run the other way.
Potency is the fitted concentration of half-maximal effect.

The nature of the test: Confirmatory qHTS for Identification of Small Molecule Activators of Huntingtin-Antisense Promoter Activity. To be noted: HEK293 HTT-AS promoter firefly luciferase reporter, 24 h; series mostly up to 57.5 µM; activity change, positive = activation: at the top concentration. In short, it runs like this:
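Activity normalized between vehicle control (0%) and zero RLU (-100%) from firefly luminescence (Dual-Glo). Compounds, up to 57.5 uM final, incubated 24 h at 37C on HEK293 reporter cells plated 24 h earlier.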
(In general: qHTS replaces the single test concentration by a dilution series.)
Take `COc1ccc(-c2onc(C)c2C)cc1S(=O)(=O)N1CCc2ccccc21`: the “activity change, positive = activation” value was -80.5% (inactive). Same read-out and setting: next, `CC(=O)c1ccc(N2CCN(c3ncnc4onc(C)c34)CC2)cc1`: -93.4% (inactive); `Cc1ccccc1NC(=O)c1c(NC(=O)C(F)(F)F)sc2c1CCCCC2`: -91.3% (inactive); `Cc1ccc(CN(C(=O)COc2cccc(Cl)c2)c2ccccn2)o1`: -10.8% (inactive). Same read-out and setting: for `CCc1c(C)nc2nncn2c1NCc1ccc(OC)cc1` the value was -50.3% (inactive). Same read-out and setting: for `Cc1ccccc1OCc1ccc(-c2nc(C#N)c(NCc3cccnc3)o2)o1` the value was -30.9% (inactive). On to `CCOC(=O)C1CCC(CN(Cc2ccc(Cl)cc2)S(=O)(=O)c2cc(Cl)cc(Cl)c2)CC1` (centres undefined), for which the “activity change, positive = activation” value was -93.1% (inactive).

`Cc1ccc(N2CCN(C(=O)c3nn(C)c4c3CS(=O)(=O)c3ccccc3-4)CC2)c(C)c1`: the “activity change, positive = activation” value is -26% (inactive). Still for that read-out and setting: for `COc1ccccc1N1CCN(C(CNC(=O)C(=O)NCc2ccc(C)cc2)c2cccnc2)CC1` (centres undefined) the value was -81.1% (inactive).

With `Cc1ccccc1-c1noc(CSc2nc3ccccc3[nH]2)n1`, the “activity change, positive = activation” value was -83.7% (inactive). Same read-out and setting: next, `Cc1ccc(Cl)cc1N(C)C(=O)C1CCCN(c2ncnc3onc(-c4ccc(F)cc4)c23)C1` (centres undefined): -42.5% (inactive); `CCOc1ccc(N(Cc2ccccc2)C(=O)c2nc(SC)ncc2Cl)cc1`: -31% (inactive). For the compound `O=C(Nc1nc2cccc(-c3ccc(CN4CCS(=O)(=O)CC4)cc3)n2n1)C1CC1`, the Potency was 8.49 µM (active). Consider `O=C(CN1C(=O)C2(SCC(=O)N2c2cccc(Cl)c2)c2ccccc21)NCCc1ccccc1` (centres undefined), for which the “activity change, positive = activation” value is -24.2% (inactive). For `Cc1nnc(N2CCN(c3cccc(C(F)(F)F)c3)CC2)c2c1nnn2Cc1ccccc1`, the “activity change, positive = activation” value is -69% (inactive). With `COc1ccc(NC(=O)Cn2c(SCc3ccc(F)cc3)nc3cccnc32)cc1OC`, the “activity change, positive = activation” value is -27.2% (inactive). On to `Cc1ccc(-c2nnc(Nc3ccc(F)cc3)c3ccccc23)cc1S(=O)(=O)NC(C)C`, for which the “activity change, positive = activation” value was -23.9% (inactive). Regarding `CCCOc1ccccc1C(=O)N1CCC(c2nc3ccccc3s2)CC1`, the “activity change, positive = activation” value is -60.7% (inactive). Regarding `Cc1cccc(-c2nc(SCC(=O)Nc3ccc4c(c3)OCO4)c(-c3ccccc3)[nH]2)c1`, the “activity change, positive = activation” value was -19.4% (inactive). Still for that read-out and setting: next, `Cc1cccc2sc(N3CCN(C(=O)CS(=O)(=O)c4ccc(F)cc4)CC3)nc12`: -37% (inactive); `COc1cccc(NS(=O)(=O)c2ccc3[nH]cc(C(=O)NCCc4ccc(C)cc4)c(=O)c3c2)c1`: -24.5% (inactive). Turning to `CCc1cccc(-n2nnc(S(=O)(=O)c3ccc(OC)cc3)c2C)c1`, the “activity change, positive = activation” value was -47.9% (inactive).

On to `Cc1ccc(Cn2c(SCc3ccc(C(=O)N4CCCCC4)cc3)nc3ccncc32)cc1`, for which the “activity change, positive = activation” value is -91.1% (inactive).

Consider `CCS(=O)(=O)c1ncc(Cl)c(C(=O)N(Cc2ccccc2)c2ccc(OC)cc2)n1`, for which the “activity change, positive = activation” value is -94.1% (inactive).

Regarding `CC(C)c1nc2ccc(C(=O)NCCCN3CCN(c4cccc(Cl)c4)CC3)cc2o1`, the “activity change, positive = activation” value was -39% (inactive). `COc1ccc(N(CC(=O)N2CCN(c3cccc(C)c3C)CC2)S(=O)(=O)c2c(C)noc2C)cc1`: the “activity change, positive = activation” value was -28.1% (inactive). Still for that read-out and setting: for `COc1ccc(Cn2c(SCc3ccc(C(=O)NC4CCCCC4)cc3)nc3ccncc32)cc1` the value was -30.4% (inactive); for `CCOC(=O)C1=C(CN2CCN(c3ccccc3F)CC2)NC(=O)NC1c1ccc(OC)cc1` (centres undefined), -66.6% (inactive).

Regarding `CCc1ccc(-n2c(SCC(=O)NC(C)CC)nc3n[nH]c(C)c3c2=N)cc1` (centres undefined), the “activity change, positive = activation” value is -9.19% (inactive).

In the case of `CCOC(=O)c1ccc(N2C(=O)c3[nH]nc(-c4ccc(OCC)cc4)c3C2c2cccs2)cc1` (centres undefined), the “activity change, positive = activation” value is -25.7% (inactive). On the same count and under the same terms, next, `N#Cc1nc(-c2ccc(COc3ccc(Cl)cc3)o2)oc1N1CCC(C(N)=O)CC1`: -42.8% (inactive). Still for that read-out and setting: next, `O=C(Nc1cccc(Cl)c1)C1CCCN(c2nn3cc(-c4ccc(F)cc4)nc3s2)C1` (centres undefined): -64.6% (inactive). Consider `COc1ccc(S(=O)(=O)Nc2cc3c(C(=O)OC(C)C)c(C)oc3c3ccccc23)cc1`, for which the “activity change, positive = activation” value is -11.5% (inactive). On to `Cn1c(=O)c2sccc2n2c(CCCC(=O)Nc3ccc(Oc4ccc(Cl)cc4)cc3)nnc12`, for which the “activity change, positive = activation” value was -57.8% (inactive).

Turning to `Cc1ccc2onc(CC(=O)Nc3cccc(C(F)(F)F)c3)c2c1`, the “activity change, positive = activation” value is -21.6% (inactive). Regarding `COc1ccc(NC(=O)c2ccc(-c3nc(CSc4ccc(C)cc4)c(C)o3)cc2)cc1Cl`, the “activity change, positive = activation” value was -52.9% (inactive). Regarding `CN(C)Cc1c(C(=O)NCCOc2ccc(C(=O)NO)cc2)oc2ccccc12`, the Potency is 7.57 µM (active). With `COc1ccc(NC(=O)Cc2csc(COc3cccc(C)c3)n2)cc1OC`, the “activity change, positive = activation” value is -68.6% (inactive). `Cc1cccc(NC(c2cccc(Cl)c2)c2ccc3cccnc3c2O)n1` (centres undefined): the “activity change, positive = activation” value was -37.3% (inactive).
